# Bioassay records deposited in PubChem BioAssay by several laboratories.
# Shown are actives, neighbours in structure and some others; about 4.2% of the full set was active somewhere.
# TIM10 inh: growth inhibitors of TIM10 yeast strain; S. cerevisiae TIM10 strain growth, BacTiter-Glo luminescence, 24 h; inhibition, % at 10 µM; 330,000 compounds, 1.4% hits; AID 463195;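 active = inhibition of 40% or more at the single tested concentration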;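 also: wild-type TIM10 isogenic control strain grown at permissive 25 °C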
# NALP1 inh: NALP1 inhibition. 280,000 compounds, 0.61% hits. S. cerevisiae NALP1/ASC/caspase-1 growth, X-gal OD620, 72 h. inhibition, % at 10 µM. AID 2071; in the data active = inhibition mostly above about 24%, no sharp cut-off; inactive = mostly below about 32%
# NALP3 yeast inh: inhibitors of NALP3 inflammasome in yeast; Yeast reconstituted NLRP3/ASC/caspase-1, beta-gal luminescence, 24 h; inhibition, % at 10 µM; 330,000 compounds, 0.39% hits; AID 2825;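 active = inhibition of 50% or more; inactive = inhibition below 50%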
# V-ATPase pHluor: alters yeast V-ATPase proton transport. S. cerevisiae, pHLuorin cytosolic pH fluorescence. 350,000 compounds, 0.37% hits. response, % at 10 µM; in the data active = response mostly above about 7.3%, no sharp cut-off; inactive = mostly below about 5.4%; also: actives read high
# tim23-1 inh: inhibits growth of tim23-1 mutant yeast; 330,000 compounds, 1.3% hits; AID 463212; S. cerevisiae tim23-1 growth, BacTiter-Glo luminescence, 24 h; inhibition, % at 20 µM;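 active = growth inhibition of the mutant yeast at or above 50%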;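 also: temperature-sensitive mutant grown at 25 °C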
# tim10-1 inh: inhibits growth of tim10-1 mutant yeast. S. cerevisiae tim10-1 ts strain growth, BacTiter-Glo, 24 h. inhibition, % at 20 µM. 330,000 compounds, 2.2% hits;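 active = inhibition of at least 40%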;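 also: mutant grown at 25 °C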
# tim10-1 conf: confirmation of tim10-1 mutant yeast growth inhibitors; inhibition, % at 20 µM; AID 463213; S. cerevisiae tim10-1 ts strain growth, BacTiter-Glo, 24 h; 7,400 compounds, 56% hits; shares compounds with tim10-1 inh;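 active = inhibition of yeast growth at or above a set limit in either of two repeat tests at 20 µM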;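 also: tim10-1 mutant grown at permissive 25 °C to find synthetic lethal compounds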
# Numbers stand for hits; . = inactive; / = not tested or not shown.
SMILES,TIM10 inh,NALP1 inh,NALP3 yeast inh,V-ATPase pHluor,tim23-1 inh,tim10-1 inh,tim10-1 conf
CCOC(=O)C1(S(=O)(=O)c2ccccc2)CCN(Cc2ccc(Cl)cc2)CC1,.,.,.,.,.,48.1,.
Cc1cccc(O)c1C,.,/,.,.,.,.,/
COc1cc(/C=C2\CC/C(=C\c3ccc(OCCO)c(OC)c3)C2=O)ccc1OCCO,.,.,.,.,.,49,40
O=S(=O)(Nc1cc(Sc2ncn[nH]2)c(O)c2ccccc12)c1ccccc1,.,.,.,.,.,50,.
CC(C)Cc1nnc(NC(=O)c2ccc3c(=O)n4c(nc3c2)CCC4)s1,.,.,.,.,.,.,/
COc1ccc(Br)cc1CSC(=N)N,.,.,.,.,.,.,/
Cc1cccc(NC(=O)CSc2nc3ccccc3c3nc(CCc4c(C)n[nH]c4C)nn23)c1,.,.,.,.,.,41,.
CN(C(=O)c1cccc(NC(=O)Cc2ccc(NC(=O)C3CCN(C(=O)C4CCC4)CC3)cc2)c1)C1CCCCC1,/,/,/,.,/,/,/
CCCCN1C(=O)C2(NNc3ccccc3O2)c2ccccc21 (configuration not stated),.,.,.,.,.,42.9,.
S=c1[nH]nc(COc2ccccc2)n1/N=C/c1ccccc1Br,.,.,.,.,.,.,/
COc1ccc(Nc2c3ccccc3nc3ccccc23)cc1,.,/,.,.,.,.,/
COc1ccc2[nH]cc(CCNC(=O)Cc3ccc(F)cc3)c2c1,.,.,.,.,.,.,/
Cc1ccc(S(=O)(=O)c2nc(S(C)(=O)=O)sc2N2CCC(C)CC2)cc1,.,.,.,.,.,46.3,.
CCC(=O)Oc1c(S(=O)(=O)c2ccc(C)cc2)c(C)nn1C(C)(C)C,.,.,.,.,.,43.7,.
COc1ccc(C(=O)N2CCCc3ccccc32)cc1,.,.,.,.,.,.,/
CC(C)OCCCNC(=O)c1cn(C)c2ccc(S(=O)(=O)N3CCCC3)cc2c1=O,.,.,.,.,.,.,/
O=[N+]([O-])c1ccccc1OCc1nc(-c2cccs2)no1,.,.,.,.,.,.,/
CC(NC(=S)Nc1ccc(S(=O)(=O)N2CCOCC2)cc1)C1CC2CCC1C2 (configuration not stated),.,.,.,.,.,49,43
COc1cccc(-c2nc3ccc(O)cc3c(=O)o2)c1,.,.,.,.,.,55,.
CCOc1cc(N2CCOCC2)c(OCC)cc1NC(=O)c1ccccc1C,.,.,.,.,.,.,/
COc1ccccc1NC(=O)Nc1nnc(-c2ccco2)s1,.,.,.,/,.,.,/
Cc1cc(C)c(CSc2ncc(-c3ccc([N+](=O)[O-])cc3)[nH]2)c(C)c1,.,.,.,.,.,45.5,34.2
O=C(CSc1nnnn1-c1ccccc1)N1CCCc2ccccc21,.,.,.,.,.,43,.
CCc1cc2c3c(c1)/C(=C1/SC(N)=NC1=O)C(=O)N3C(C)(C)C=C2C,.,.,.,.,.,.,/
Cc1ccc(Sc2oc(/C=N/n3cnnc3)cc2Br)cc1,.,.,.,.,.,46,.
SMILES,TIM10 inh,NALP1 inh,NALP3 yeast inh,V-ATPase pHluor,tim23-1 inh,tim10-1 inh,tim10-1 conf
O=C(OCC(=O)N1CCN(Cc2ccccc2)CC1)c1cc(Cl)ccc1[N+](=O)[O-],.,/,.,.,.,.,/
O=C(Cn1c(=O)c2cccn2c2cccnc21)N1CCN(c2ccc(Cl)cc2)CC1,.,.,.,.,.,43.2,.
COc1ccc(N2CCN(C(=O)CSc3nnc4n3C(C)(C)Cc3ccccc3-4)CC2)cc1,.,.,.,.,.,46,.
c1ccc(-n2nnnc2SCc2cccc3nsnc23)cc1,.,.,.,.,.,40.2,33.0
Cc1nn(CC(=O)NCCCN2CCN(Cc3ccccc3)CC2)c(=O)c2cc(-c3ccccc3)nn12,.,.,.,.,.,.,/
CCC(=O)N1c2ccccc2[C@@H](N(C(C)=O)c2ccccc2)C[C@H]1C,.,.,.,.,.,.,/
CC(C)c1cc(NCC2CCCO2)n2c(nc3ccccc32)c1C#N (configuration not stated),.,.,.,.,.,48,34
C/C(=N\Nc1ccc(Cl)c(Cl)c1)c1ccc(-n2ccnc2)cc1,.,.,.,.,.,46,.
O=C(CSc1nnc(-c2ccccc2)n1-c1ccccc1)c1cccs1,.,.,.,.,.,46,.
CC1(C)CCCN(C(=O)c2ccc3c(c2NCCO)C(=O)c2ccccc2C3=O)C1,.,.,.,.,.,43,.
O=C(N/N=C/c1ccc([N+](=O)[O-])s1)c1ccccc1,.,.,.,.,.,.,/
C1CCCCCC(NCCN2CCNCC2)CCCCC1,.,/,.,.,.,.,/
CCOC(=O)/C(C#N)=C/c1c(N2CCN(c3ccccc3)CC2)nc2ccccn2c1=O,.,.,.,.,.,44,.
Cc1nn(C)cc1/C=N/NC(=S)Nc1ccc(Cl)cc1Cl,.,.,.,.,.,.,/
Cc1ccc(S(=O)(=O)N(CC(=O)NCC2CCCO2)C2CCCCC2)cc1 (configuration not stated),.,.,.,.,.,.,/
O=S(=O)(c1ccc(Br)cc1Cl)N1CCN(CCO)CC1,.,.,.,.,.,.,/
Cc1noc(C)c1CN1C(=O)NC2(CCc3ccccc3C2)C1=O (configuration not stated),.,/,.,.,.,.,/
O=C(CNC(=O)C1COc2ccccc2O1)N/N=C\c1ccc(Br)cc1 (configuration not stated),.,.,.,.,.,60,.
O=c1c2c([nH]n1-c1ccccc1)CCCC2,.,.,.,.,.,46,.
Cc1ccc2c(c1)C(c1ccccc1)N(C(=O)c1ccc3c(c1)OCO3)CC(=O)N2 (configuration not stated),.,/,.,.,.,.,/
CC(=O)c1sc(N/N=C\c2c(O)ccc3ccccc23)nc1C,.,/,.,.,.,42,.
O/N=C(/c1ccc(Cl)cc1)C1CC1c1ccccc1 (configuration not stated),.,.,.,.,.,51,.
